SMILES strings stand for the structures. Hit rate of the full screen: of about 350,000 compounds, about 1,100 (0.31%) were called active. For the sample, actives were picked, then their nearest neighbours and some compounds at random. A number with no mark means an inactive call. Cut-off read from the data, not from the text of the source: active = activation above about 50%; inactive = the rest.

For this test, the target named is Endoribonuclease toxin MazF (Escherichia coli (strain K12)) (UniProt P0AE70). Nature of the test: activators of E. coli MazEF toxin-antitoxin RNase, primary screen, biochemical, fluorescence, uHTS (AID 504720). As to conditions: FAM/BHQ RNA-DNA oligo cleavage fluorescence, 5 h, at 20 µM, stronger effect = higher value.
Chain of Endoribonuclease toxin MazF (Escherichia coli (strain K12)) (P0AE70 whole entry, looked up): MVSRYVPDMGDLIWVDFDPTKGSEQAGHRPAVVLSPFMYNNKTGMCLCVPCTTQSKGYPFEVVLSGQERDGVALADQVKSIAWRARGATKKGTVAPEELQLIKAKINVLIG
Consider `CC(C)c1ccc(NC2CCCN(C(=O)c3ccncc3)C2)cc1` (stereo not drawn), for which the activation is 5.6%.

As to `CCc1ccc2nc(Nc3ncc(C(C)=O)c(C)n3)nc(C)c2c1`, the activation was -3.52%.

Take `CCOc1ccccc1N1CCN(C(=O)c2ccc3[nH]c(C)c(C)c3c2)CC1`: the activation is 9.45%.

`CC(=O)Oc1cc2c(C(=O)NCCN3CCOCC3)c(C)oc2c2ccccc12`: the activation is -12.4%.

Turning to `CCN(CC)CCOc1ccc2c(c1)C(=NNC(=O)c1ccccn1)c1cc(OCCN(CC)CC)ccc1-2`, the activation was -0.85%.

Turning to `COc1ccc(OC)c(NC(=O)c2cnn(-c3ccccc3Cl)c2NC(=O)c2ccco2)c1`, the activation is 4.29%.

Consider `CC(CCc1ccccc1)NCC(O)c1cccc([N+](=O)[O-])c1` (stereo not drawn), for which the activation is 11.5%.

On to `Nc1c(C(=O)c2cccs2)sc2nsc(SCCN3CCCCC3)c12`, for which the activation was 790% (active).

`CCOc1ccc(S(=O)(=O)Nc2cccc(C(=O)NCC3(N4CCCCC4)CCCCC3)c2)cc1`: the activation is -1.19%.

For the molecule `CN1C(=O)C(CC(N)=O)N(NC(=O)c2ccc(Cl)cc2)C1=S` (stereo not drawn), the activation was -6.03%.

`CCn1nc(C(=O)NNC(=O)C2CSC3(C)CCC(=O)N23)c2ccccc2c1=O` (stereo not drawn): the activation was 1.5%.

In the case of `NC1=NC(=O)C(Cc2cccc(Cl)c2Cl)S1` (stereo not drawn), the activation was -10%.

For `CCC(=O)Nc1cccc(NC(=O)c2cccnc2)c1`, the activation is 335% (active).

For the molecule `CCOC(=O)c1cc(NC(=O)c2cccnc2)ccn1`, the activation was 0.906%.

On to `CC(=O)Nc1ccc(C(=O)N(C2=NC(C)CS2)c2ccc(Cl)cc2)cc1` (stereo not drawn), for which the activation is 2.92%.

Regarding `O=C(NCCSc1ncc(-c2ccccc2)[nH]1)c1ccco1`, the activation is 3.87%.

Consider `COc1cccc2c1OCC(CN1CCN(C3CCCCC3)C(CCO)C1)=C2` (stereo not drawn), for which the activation was 0.264%.

As to `Cc1ccc(S(=O)(=O)N2CCN(C(=O)COC(=O)c3c(C)cc(C)cc3C)CC2)c(C)c1`, the activation was 2.63%.

As to `COCCN(CCOC)S(=O)(=O)NC[C@H]1O[C@@H](n2cnc3c(N)ncnc32)[C@H](O)[C@@H]1O`, the activation was 5.68%.

Consider `CCCCCCNCCn1cnc2c(N)ncnc21`, for which the activation was 2.79%.

For the molecule `Cc1nc(Nc2ccc3c(c2)OCCO3)c2nnn(Cc3ccccc3Cl)c2n1`, the activation was -3.74%.

Regarding `OCCC1CN(Cc2ccc3nsnc3c2)CCN1C1CCCCC1` (stereo not drawn), the activation is 5.81%.

For the molecule `COc1cccc(/C=N/NC(=O)c2[nH]nc3c2CCc2ccccc2-3)c1O`, the activation was 160% (active).

Take `Oc1ccc(N2CCN(C(=S)NCc3ccccc3)CC2)cc1`: the activation was -1.54%.

In the case of `CCOCCN(C=O)c1cccc(OC)c1`, the activation was 4.02%.

For the molecule `COC(=O)c1c(-c2ccsc2)oc2ccc(-c3cc(OC)c(OC)c(OC)c3)cc12`, the activation was 1.83%.

For the molecule `CN(CCNC(=O)c1cc2c(-c3ccccc3F)nn(C)c2s1)C1CCCCC1`, the activation was 18.1%.

With `CC1CC(C)CN(S(=O)(=O)c2cccc(C(=O)N3C(=O)c4cccc(N)c4C3=O)c2)C1` (stereo not drawn), the activation was 3.79%.

For `O=c1oc2ccccc2cc1-c1csc(Nc2ccc(O)cc2)n1`, the activation is 78.3% (active).

On to `O=C1N[C@H](Cc2c[nH]c3ccccc23)COC(=O)[C@H](Cc2ccc(F)cc2)C/C=C\C[C@H]1CC(=O)N(CCO)Cc1ccccc1`, for which the activation is -14.8%.

With `C[C@@H](NC(=O)OC(C)(C)C)c1nnc(S(=O)(=O)Cc2ccccc2)o1`, the activation was 8.87%.

For `CCCn1c(=O)c2c(C(F)(F)F)cc(-c3cccs3)nc2n(CCC)c1=O`, the activation was 11.8%.

As to `CCN1C[C@@H]2[C@@H]3C(=O)N(Cc4ccccc4)C(=O)[C@@H]3[C@](Cc3ccccc3)(C(=O)OC)N2C1=NC1CCCCC1`, the activation is 37.9%.

Turning to `COc1ccc(C(=O)Nc2ccc(C3(C#N)CCCC3)cc2)cc1OC`, the activation was -19.2%.

`COc1ccc(N(C(=O)c2snc(C(N)=O)c2N)C(C(=O)NC2CCCC2)c2ccc(C)o2)c(OC)c1` (stereo not drawn): the activation is 146% (active).

Consider `CCOc1ccc(N2C(=O)CN(c3cccc4ccccc34)C2=S)cc1`, for which the activation was 1.98%.

For the molecule `O=C1NC(=O)N(c2ccc(F)cc2)C(=O)/C1=C/c1ccc2c(c1)CCCN2Cc1ccccc1`, the activation is 50.1% (active).

With `CCOCCCNC(=O)C(NC(=O)c1ccccc1O)c1ccccc1` (stereo not drawn), the activation was -12.8%.

Consider `COc1ccc(CCn2c(O)c(C=NC3CC3)c(=O)[nH]c2=O)cc1OC`, for which the activation is 0.91%.

For `O=c1c2ccccc2nc(/C=C/c2ccc(F)cc2)n1-c1ccccc1O`, the activation is -12.9%.

`O=C(NNC(=S)NCc1ccccc1)c1ccc(OC(F)F)cc1`: the activation is -1.92%.

Consider `Cc1ccc(CNC(=O)CSc2nnc3c(n2)[nH]c2ccc(F)cc23)cc1`, for which the activation was 18.4%.

Take `CC(=O)c1sc(NC(=O)C2=NN(c3ccccc3)C(=O)CC2)nc1C`: the activation was 0.238%.

On to `COc1cc(OC)cc(C(=O)Nc2ccc(-c3nc4ccccc4o3)c(O)c2)c1`, for which the activation is -11.7%.

As to `CC(=O)c1sc(NC(=O)c2cccc3ccccc23)nc1C`, the activation was 63.5% (active).

For `Cc1ccccc1OCc1nnc(SCC(=O)N2c3ccccc3Sc3ccc(Cl)cc32)o1`, the activation was -5.1%.

For the molecule `CC(C)c1nc(SCC(=O)Nc2cccc(C(=O)O)c2)c2c3c(sc2n1)CCCC3`, the activation is 3.75%.

In the case of `Cc1scc(C(=O)NNC(=S)NCC(C)C)c1C`, the activation was 5.32%.

Regarding `Cc1ccc(S(=O)(=O)N2CCN(C(=O)Cn3c(=O)cnc4ccccc43)CC2)c(C)c1`, the activation is 52.1% (active).

Take `O=C(COC(=O)c1ccccc1C(=O)N1CCN(c2ccccc2)CC1)NCc1ccccc1`: the activation is 67.3% (active).

In the case of `CCCCN1C(=O)/C(=C/C=C2/C=Cc3ccccc3N2CC)SC1=S`, the activation was 18.5%.

For `Cc1nc([N+](=O)[O-])cn1CC(=O)Nc1ccc(Cl)cc1`, the activation was 7.49%.

Consider `COc1ccc(C)cc1N(C)C(=O)c1coc(=O)c2ccccc12`, for which the activation is 4.28%.

With `CCOc1ccc(/C=C/C(=O)OCC(=O)c2ccccc2OC)cc1OC`, the activation was -8.54%.

As for `CCOc1ccc(C(C(=O)NCCOC)N(CCOC)C(=O)CCC(=O)Nc2ccccn2)cc1` (stereo not drawn), the activation was -1.66%.

For `O=C1/C(=C/c2coc3ccc(O)cc3c2=O)SC(=S)N1c1ccccc1`, the activation is -53.2%.

As to `CN1OC[C@@H]2CN[C@H](c3ccc(-c4ccccc4)cc3)C[C@@H]21`, the activation is 8.87%.

Take `Cc1nc(Nc2ccc(S(=O)(=O)N3CCCC3)cc2)c2nnn(Cc3ccccc3)c2n1`: the activation is 12.1%.

The record behind these values is PubChem BioAssay AID504720 (Sanford-Burnham Center for Chemical Genomics, 2011).
